PubChem BioAssay AID1159580 (chemical genetic matrix, 2015)
Screen size: about 5,500 compounds; about 2,000 (36%) were called active. Inconclusive results (about 18%) are left out. Cut-off read from the data, not from the text of the source: active = normalized growth mostly below about 0.91 (no sharp cut-off); inconclusive = no clear call, values can overlap the other calls; inactive = mostly above about 0.92. Some of the results follow.

Assay: chemical genetic growth profiling, strain panel (AID 1159580);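 note: tested at 20 µM; growth read once vehicle control cultures reached saturation at 30 °C; 1 = growth at the plate median or of vehicle wells; lower values mean less growth of the strain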
Conditions: growth OD

Measured: normalized growth

C[N+]1(C)C[C@H](O)[C@H](C(=O)[O-])C1
inactive: S. cerevisiae deletion strains, locus YJR043C, strain POL32, hits give low values 0.995 | S. cerevisiae deletion strains, locus YJR075W, strain HOC1, hits give low values 0.994 | S. cerevisiae deletion strains, locus YKL009W, strain mrt4, hits give low values 0.991 | S. cerevisiae deletion strains, locus YKL068W, hits give low values 0.996 | S. cerevisiae deletion strains, locus YKL085W, strain MDH1 (second series), hits give low values 0.988 | S. cerevisiae deletion strains, locus YKL085W, strain MDH1, hits give low values 0.988 | S. cerevisiae deletion strains, locus YKL160W, strain elf1, hits give low values 0.993 | S. cerevisiae deletion strains, locus YKL190W, strain CNB1, hits give low values 1.01 | S. cerevisiae deletion strains, locus YKR001C, strain vps1, hits give low values 0.995 | S. cerevisiae deletion strains, locus YKR026C, strain gcn3, hits give low values 1.01 | S. cerevisiae deletion strains, locus YKR091W, strain srl3, hits give low values 1.01 | S. cerevisiae deletion strains, locus YLL001W, strain dnm1, hits give low values 1 | S. cerevisiae deletion strains, locus YLL026W, hits give low values 1.02 | S. cerevisiae deletion strains, locus YLL041C, strain sdh2, hits give low values 1.01 | S. cerevisiae deletion strains, locus YLR027C, strain aat2, hits give low values 1.01 | S. cerevisiae deletion strains, locus YLR039C, strain RIC1, hits give low values 1.02 | S. cerevisiae deletion strains, locus YLR058C, strain SHM2, hits give low values 1.01 | S. cerevisiae deletion strains, locus YLR102C, strain apc9, hits give low values 0.995 | S. cerevisiae deletion strains, locus YLR221C, strain rsa3, hits give low values 0.997 | S. cerevisiae deletion strains, locus YLR258W, strain gsy2, hits give low values 1.03 | S. cerevisiae deletion strains, locus YLR262C, strain YPT6 (second series), hits give low values 1.02 | S. cerevisiae deletion strains, locus YLR262C, strain YPT6, hits give low values 1.01 | S. cerevisiae deletion strains, locus YLR268W, strain sec22, hits give low values 0.991 | S. cerevisiae deletion strains, locus YLR320W, strain mms22, hits give low values 1.03 | S. cerevisiae deletion strains, locus YLR330W, strain CHS5, hits give low values 1 | S. cerevisiae deletion strains, locus YLR342W, strain FKS1 (second series), hits give low values 1.02 | S. cerevisiae deletion strains, locus YLR342W, strain FKS1, hits give low values 1.01 | S. cerevisiae deletion strains, locus YLR357W, strain rsc2, hits give low values 1.02 | S. cerevisiae deletion strains, locus YLR370C, strain arc18, hits give low values 1.02 | S. cerevisiae deletion strains, locus YLR371W, strain rom2, hits give low values 0.996 | S. cerevisiae deletion strains, locus YLR384C, strain iki3, hits give low values 1.02 | S. cerevisiae deletion strains, locus YLR418C, strain cdc73, hits give low values 1.01 | S. cerevisiae deletion strains, locus YML016C, strain PPZ1, hits give low values 1.01 | S. cerevisiae deletion strains, locus YML032C, strain rad52, hits give low values 0.991 | S. cerevisiae deletion strains, locus YML120C, strain ndi1, hits give low values 0.991 | S. cerevisiae deletion strains, locus YML124C, strain tub3, hits give low values 0.997 | S. cerevisiae deletion strains, locus YMR058W, strain fet3, hits give low values 1.01 | S. cerevisiae deletion strains, locus YMR078C, strain ctf18, hits give low values 1.01 | S. cerevisiae deletion strains, locus YMR125W, strain sto1, hits give low values 1.02 | S. cerevisiae deletion strains, locus YMR129W, hits give low values 1.01 | S. cerevisiae deletion strains, locus YMR205C, strain PFK2, hits give low values 1.04 | S. cerevisiae deletion strains, locus YMR223W, strain ubp8, hits give low values 0.989 | S. cerevisiae deletion strains, locus YMR231W, strain pep5, hits give low values 1.01 | S. cerevisiae deletion strains, locus YMR263W, strain SAP30, hits give low values 1.02 | S. cerevisiae deletion strains, locus YMR307W, strain GAS1, hits give low values 1.07 | S. cerevisiae deletion strains, locus YNL067W, strain RPL9B, hits give low values 1.01 | S. cerevisiae deletion strains, locus YNL071W, strain lat1, hits give low values 1.02 | S. cerevisiae deletion strains, locus YNL128W, strain TEP1, hits give low values 1.01 | S. cerevisiae deletion strains, locus YNL153C, strain GIM3, hits give low values 1.01 | S. cerevisiae deletion strains, locus YNL209W, strain ssb2, hits give low values 1.01 | S. cerevisiae deletion strains, locus YNL233W, strain BNI4, hits give low values 1.01 | S. cerevisiae deletion strains, locus YNL248C, strain rpa49, hits give low values 0.98 | S. cerevisiae deletion strains, locus YNL250W, strain rad50, hits give low values 0.992 | S. cerevisiae deletion strains, locus YNL271C, strain bni1, hits give low values 0.995 | S. cerevisiae deletion strains, locus YNL298W, strain CLA4, hits give low values 1 | S. cerevisiae deletion strains, locus YNL307C, strain MCK1, hits give low values 1.01 | S. cerevisiae deletion strains, locus YNL322C, strain KRE1 (second series), hits give low values 1.02 | S. cerevisiae deletion strains, locus YNL322C, strain KRE1, hits give low values 1.01 | S. cerevisiae deletion strains, locus YNR049C, strain mso1, hits give low values 1.01 | S. cerevisiae deletion strains, locus YNR052C, strain pop2, hits give low values 1 | S. cerevisiae deletion strains, locus YOL006C, strain TOP1, hits give low values 1.06 | S. cerevisiae deletion strains, locus YOL012C, strain htz1 0.813 | S. cerevisiae deletion strains, locus YOL147C, strain pex11, hits give low values 1 | S. cerevisiae deletion strains, locus YOR001W, strain rrp6, hits give low values 0.989 | S. cerevisiae deletion strains, locus YOR061W, strain CKA2, hits give low values 1 | S. cerevisiae deletion strains, locus YOR069W, strain VPS5, hits give low values 1 | S. cerevisiae deletion strains, locus YOR070C, strain gyp1, hits give low values 1.01 | S. cerevisiae deletion strains, locus YOR080W, strain dia2, hits give low values 1.01 | S. cerevisiae deletion strains, locus YOR083W, strain WHI5, hits give low values 0.979 | S. cerevisiae deletion strains, locus YOR106W, strain vam3, hits give low values 0.996 | S. cerevisiae deletion strains, locus YOR136W, strain idh2, hits give low values 0.996 | S. cerevisiae deletion strains, locus YOR144C, strain elg1, hits give low values 0.996 | S. cerevisiae deletion strains, locus YOR184W, strain ser1, hits give low values 1.01 | S. cerevisiae deletion strains, locus YOR265W, strain rbl2, hits give low values 1.01 | S. cerevisiae deletion strains, locus YOR270C, strain vph1, hits give low values 1.02 | S. cerevisiae deletion strains, locus YOR290C, strain snf2, hits give low values 1 | S. cerevisiae deletion strains, locus YOR316C, strain cot1, hits give low values 0.995 | S. cerevisiae deletion strains, locus YPL051W, strain arl3, hits give low values 1.02 | S. cerevisiae deletion strains, locus YPL055C, strain LGE1, hits give low values 1.03 | S. cerevisiae deletion strains, locus YPL078C, strain atp4, hits give low values 1 | S. cerevisiae deletion strains, locus YPL106C, strain sse1, hits give low values 1.04 | S. cerevisiae deletion strains, locus YPL240C, strain hsp82, hits give low values 1.02 | S. cerevisiae deletion strains, locus YPL241C, strain CIN2, hits give low values 1.01 | S. cerevisiae deletion strains, locus YPR119W, strain clb2, hits give low values 1 | S. cerevisiae deletion strains, locus YPR141C, strain kar3, hits give low values 1 | S. cerevisiae deletion strains, locus YPR163C, strain tif3, hits give low values 0.996 | S. cerevisiae deletion strains, locus YPR167C, strain met16, hits give low values 0.995 | S. cerevisiae deletion strains, strain wtn01, hits give low values 0.988 | S. cerevisiae strains, strain wild type, hits give low values 1
